Compound activity deposited in PubChem BioAssay by National Center for Advancing Translational Sciences (NCATS).
MCF10A rereplic: induces DNA re-replication in MCF 10a normal breast cells; MCF 10A DNA re-replication, Hoechst nuclear intensity, 48 h; Potency, µM (doses to about 46.1 µM), for inactives: top-dose activity, positive = re-replication, actives largely listed as activators; actives 2.9% (n = 350,000); note: potency is the fitted concentration of half-maximal effect; % of control where 0% means no effect; nearly all actives have a fitted effect of over 50% in size
SW480 rerep: inducers of DNA re-replication in SW480 colon cancer cells. Potency, µM (doses to about 46.1 µM), for inactives: at the top dose re-replication activation, usual class: activators. AID 624297. actives 1.8% (n = 340,000). SW480 DNA re-replication, Hoechst DNA content imaging, 48 h; note: potency is the fitted concentration of half-maximal effect; % of control where 0% means no effect; nearly all actives have a fitted effect of over 55% in size
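Compounds, transferred as 23 nL by pin tool, were incubated with cells for 48 hr; DNA content per nucleus was then quantified by Hoechst staining and fluorescence plate imaging.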
KB-V1 MDR tox: kills drug-selected multidrug resistant KB-V1 cells; KB-V1 MDR cells viability, CellTiter-Glo, 72 h; Potency, µM (series often up to 46.1 µM), usual class: cytotoxic; actives 3.4% (n = 400,000); note: potency is the fitted concentration of half-maximal effect; % is set by controls: 0 for no effect and ±100 for the full control effect; nearly all actives have a fitted effect of over 60% in size
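In this primary screen, KB-V1 cells overexpressing P-gp are incubated with library compounds (lowest to highest concentration) for 72 h at 37 degrees C before a luminescent ATP viability read.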
hERG WT inh: blocks the wildtype human KCNH2 potassium channel. Q12809. U2OS, BacMam KCNH2, thallium flux FluxOr; stronger effect = lower value. activity change, % at 1.84 µM. actives 0.37% (n = 340,000). AID 720551;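 active = maximum activity change below -70%; inconclusive = maximum activity change between -70% and -50%; inactive = maximum activity change above -50%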; note: % is set by controls: 0 for no effect and ±100 for the full control effect
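U2OS cells were transduced with wild-type KCNH2 virus (2.03 x 10^8 / mL) for 4 h at room temperature, then cultured overnight at 37 C. Thallium flux was read with FluxOr dye. Rate constants were normalized to DMSO controls.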
KCNH2 3.1 block: inhibitors of human KCNH2 3.1 potassium channel isoform. U2OS KCNH2 3.1, thallium flux FluxOr; stronger effect = lower value. activity change, % (tested at about 1.8 µM). actives 0.95% (n = 340,000). AID 720553;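 active = maximum activity change below -70%; inconclusive = maximum activity change from -70% to -50%; inactive = maximum activity change above -50%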;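 note: thallium influx rate constant from kinetic fluorescence after stimulation buffer; % is set by controls: 0 for no effect and ±100 for the full control effect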
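Steps: virus added to U2OS suspension (4 h, RT, dark); medium with 10% FBS added, cells plated, 37 C overnight; FluxOr/Red40 loading buffer 45 min RT; stimulation buffer, 2 min kinetic read; rate constant normalized.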
KB-3-1 cytotox: KB-3-1 parental cell cytotoxicity. Potency, µM (titrated, usually from 46.1 µM), actives largely listed as cytotoxic. KB-3-1 viability, CellTiter-Glo ATP luminescence, 72 h. actives 1.4% (n = 400,000); note: potency is the fitted concentration of half-maximal effect; % is set by controls: 0 for no effect and ±100 for the full control effect; nearly all actives have a fitted effect of over 60% in size
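Parental KB-3-1 viability, qHTS format: 72 h compound exposure, 37 °C; CellTiter-Glo; media-only wells and DMSO plates as controls; concentration-effect fits on corrected data.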
Active calls of the source: *; i = inactive; ? = inconclusive; . = no result shown; ! = not active in a repeat. In the library only some 7.6% were active in any assay of this set; here they are far more common. Unless noted, calls come from the whole dose curve; as a rule, active = well fitted curve in the direction sought with a large enough effect; inconclusive = small, poorly fitted or top-dose-only effect, or another doubt; inactive = no such curve, though single readings can be large; an effect the other way counts as inactive or inconclusive.

SMILES	MCF10A rereplic	SW480 rerep	KB-V1 MDR tox	hERG WT inh	KCNH2 3.1 block	KB-3-1 cytotox
CC(=O)c1ccc(NC(=O)Cn2cc(S(=O)(=O)Cc3cccc(Cl)c3)c3ccccc32)cc1	.	.	i	.	.	i
CCCCNC(=O)C[C@@H]1C[C@@]2(C(=O)OC)CC(C)(C)CC=C2N(CCc2ccc(OC)c(OC)c2)C1=O	.	.	?	.	.	i
C=CCn1c(SCC(=O)N2CCN(C(=O)c3ccco3)CC2)nc2sc(CC)cc2c1=O	0%	-8%	i	-109*	?	i
Cc1ccc(C)c(N2CCN(C(=O)c3cc4sccc4n3C)CC2)c1	?	-3%	?	-4	18	?
O=S(=O)(c1ccc(Br)cc1F)N1CC[C@H](O)C1	-5%	19%	i	14	-8	i
COc1ccc(CNC(=O)OCc2nccnc2C(=O)Nc2ccc(Br)cn2)cc1	5%	17%	i	5	-31	i
S=C(Nc1ccccc1)Nc1nc2ccccc2n1CCOc1ccccc1	?	?	15µM*	9	0	i
CCOC(=O)C1CCN(Cc2cn3c(-c4ccc(OC)cc4)nnc3s2)CC1	.	.	i	.	.	i
CC(=O)[C@@]1(O)C(C)CC2C3C=C(C)C4=Cc5c(cnn5-c5ccccc5)C[C@]4(C)C3C(O)C[C@@]21C (some centres not stated)	15µM*	8.2µM*	?	-6	-5	?
CCN(CC)S(=O)(=O)c1ccc(N2CCCC2)c(NC(=O)Cc2ccc(OC)cc2)c1	?	10%	23µM*	-16	2	i
Cc1ccccc1Cn1nc(C)c(NC(=O)c2noc3c2CCCC3)c1C	3%	-1%	5.2µM*	-10	-6	?
COc1ccc(OC)c(NC(=O)C2CCN(Cc3cnn(-c4ccccc4)c3-n3cccc3)CC2)c1	13%	?	8.2µM*	-3	-12	i
COc1ccc(CCC(=O)N2CCN(c3ccc(OC)cc3)CC2)cc1	5%	7%	?	-9	1	i
CCCc1c(-c2cccc(F)c2)ncn1CCc1ccccc1OC	.	.	18µM*	.	.	?
C/C(=N\NC(=O)c1nnn(-c2nonc2N)c1CN(C)c1ccccc1)c1ccccc1O	?	3.3µM*	i	0	-3	6.5µM*
N#Cc1cc2ccccc2nc1SCC(=O)Nc1ccccc1N1CCOCC1	-2%	-8%	4.6µM*	-8	-3	i
CCOc1ccccc1Oc1c(C)oc2cc(OC(=O)N3CCOCC3)ccc2c1=O	3%	-7%	23µM*	44	10	i
CCOc1ccc(CO/N=C/c2c(C)[nH]c(=O)[nH]c2=O)cc1	?	-8%	i	21	-13	i
O=c1c2ccccc2nnn1CSc1nnc(COc2ccc(Cl)cc2)n1Cc1ccco1	17%	14%	?	18	-8	?
O=C(CCl)N(c1ccccc1)c1ccccc1	?	22%	?	2	-15	?
C=CCSc1nc2ccccc2n1Cc1nnc(-c2cccs2)o1	1%	-1%	6.5µM*	1	-11	i
